This is an account of results in PubChem BioAssay AID1159577 (Broad Institute, 2015).

Structures are written as SMILES. The whole screen tested about 1,300 compounds, of which about 240 (18%) were called active. Another 8% or so got no clear call; they are omitted. Not all results are given here. Results with a measured potency or affinity are listed apart. A number with no mark means an inactive call. No rule for the calls is given here.

The experiment in a line: toxicity to human hepatoma HepG2 cells – cell-based, cherry-picked samples, cytotoxicity control, dose response (AID 1159577).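 Also: 0% = neutral control wells and -100% = positive control wells.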 Conditions: HepG2 cytotoxicity counterscreen, plate reader; series mostly up to 19.5 µM; activity change, negative = cytotoxicity: at the top concentration. A general note: The purpose of a counterscreen is to sort out artefacts and off-target activity.
In the case of `COc1ccc(S(=O)(=O)Nc2ccc3c(c2)CC(=O)N([C@H](C)CO)C[C@H](C)[C@H](CN(C)S(=O)(=O)c2ccc(C)cc2)O3)cc1`, the “activity change, negative = cytotoxicity” value is 5.57%.

`N#C[C@@H]1[C@H](c2ccccc2C2=CCCCC2)[C@@H](CO)N1C(=O)c1cccc(F)c1`: the “activity change, negative = cytotoxicity” value is -10.4% [at 21 µM]. For `COc1ccc(-c2ccc(C3[C@H]4CNC[C@@H]3N4C(=O)Nc3ccc(C(F)(F)F)cc3)cc2)cc1` (stereo not given in full) the value was 7.31%. For `O=C(Nc1ccc(C(F)(F)F)cc1)N1C[C@@H]2N[C@H](C1)C2c1ccc(-c2cccnc2)cc1` (stereo not given in full) the value was 23.2%; for `COc1cccc(-c2ccc(C3[C@@H]4CN(C(=O)C5CC5)C[C@H]3N4)cc2)c1` (stereo not given in full), -2.61%. For `O=C(c1cnccn1)N1CC(=O)N2[C@@H](CO)[C@@H](c3ccc(C#CCc4ccccc4)cc3)[C@@H]2C1` the value was 5.35%. For `CCC(=O)N1CC2(C1)CN(Cc1cc(F)ccc1F)[C@H](CO)c1[nH]c3cc(OC)ccc3c12`, the “activity change, negative = cytotoxicity” value was -5.03%. Under `CC(C)(C)[S@@](=O)N1Cc2cc(C(=O)N3CCc4ccccc4C3)nc(-c3cccc(-c4ccncc4)c3)c2[C@H]1CCO` stands 14%; under `C[C@H]1CN([C@@H](C)CO)C(=O)CCCn2nncc2CO[C@H]1CN(C)C(=O)Nc1ccc(N2CCCCC2)cc1`, 4.08%. Consider `C[C@@H]1CN([C@H](C)CO)C(=O)c2cc(/C=C/c3ccccc3)cnc2O[C@H]1CN(C)C(=O)NC1CCCCC1`, for which the “activity change, negative = cytotoxicity” value was -16.2%. Consider `CN(C)CC#Cc1ccc([C@@H]2[C@H](CO)N3C(=O)CN(C(=O)Cc4cccnc4)C[C@@H]23)cc1`, for which the “activity change, negative = cytotoxicity” value is -5.53%. Under `COCC(=O)Nc1ccc2c(c1)C(=O)N(C)C[C@H](OC)[C@H](C)CN(Cc1cccc(F)c1)[C@@H](C)CO2` stands 6.07%.

`C[C@@H]1CN([C@H](C)CO)C(=O)c2cccc(NC(=O)c3nc4ccccc4s3)c2O[C@H]1CN(C)C(=O)Nc1ccc(C(F)(F)F)cc1`: the “activity change, negative = cytotoxicity” value is 24.7%.

On to `CCCNC(=O)N1CCC2(CC1)CN(Cc1ccc(F)cc1)[C@@H](CO)c1[nH]c3cc(OC)ccc3c12`, for which the “activity change, negative = cytotoxicity” value is 12%. For `CO[C@@H]1CN(C)C(=O)c2ccc(NC(=O)c3nc4ccccc4s3)cc2OC[C@@H](C)N(Cc2ccccc2)C[C@H]1C` the value was 19.9%. For `COc1ccc(-c2ccc(C3[C@H]4CNC[C@@H]3N4S(=O)(=O)c3cccc(OC)c3)cc2)cc1` (stereo not given in full) the value was 5.57%.

Consider `COc1cc(CN2[C@@H]3CNC[C@H]2C3c2ccc(-c3ccccc3)cc2)cc(OC)c1` (stereo not given in full), for which the “activity change, negative = cytotoxicity” value was -27.9% [at 21 µM]. As to `CCC(=O)N1CC2(C1)CN(Cc1cccc(Cl)c1)[C@H](CO)c1[nH]c3cc(OC)ccc3c12`, the “activity change, negative = cytotoxicity” value was -13%. For `C[C@@H]1CN([C@H](C)CO)C(=O)c2cccc(NS(=O)(=O)c3cccs3)c2O[C@H]1CN(C)Cc1ccc(C(F)(F)F)cc1` the value was 0.28%; for `COc1ccc(C#Cc2ccc3c(c2)O[C@H](CN(C)C(=O)Nc2cccc(OC)c2)[C@H](C)CN([C@@H](C)CO)S3(=O)=O)cc1`, 4.51%; for `CC(C)(C)[S@](=O)N1Cc2cc(C(=O)NC3CCC3)nc(-c3cccc(Br)c3)c2[C@@H]1CCO`, 15.7%. For `COc1ccc(S(=O)(=O)N(C)C[C@@H]2OCc3ccccc3-c3c(n(C)c4ccccc34)C(=O)N([C@@H](C)CO)C[C@@H]2C)cc1` the value was 3.28%. For `COc1ccc2c3c(n(C)c2c1)[C@H](CO)N(C(=O)c1cccc(F)c1)CC31CN(C(=O)c2cccc(F)c2)C1` the value was 38.5%; for `CO[C@@H]1CN(C)C(=O)c2ccc(NC(=O)c3cc(C)on3)cc2OC[C@@H](C)N(S(=O)(=O)c2cccc(C)c2)C[C@H]1C`, -12.2%; for `CCC(=O)N1CCC2(CC1)CN(Cc1cccc(OC)c1)[C@@H](CO)c1[nH]c3cc(OC)ccc3c12`, -21.1%. Consider `C[C@@H]1CN([C@H](C)CO)C(=O)c2c(c3ccccc3n2C)-c2ccccc2CO[C@@H]1CN(C)C(=O)c1cc(Cl)cc(Cl)c1`, for which the “activity change, negative = cytotoxicity” value is 1.08%.

Consider `COc1ccc(CN2C[C@H](C)[C@@H](OC)CN(C)C(=O)c3cc(NC(=O)c4nc5ccccc5s4)ccc3OC[C@@H]2C)cc1`, for which the “activity change, negative = cytotoxicity” value was -2.87%. For `CCCNC(=O)Nc1ccc2c(c1)C(=O)N(C)C[C@H](OC)[C@@H](C)CN(C(=O)C1CCOCC1)[C@@H](C)CO2` the value was 0.908%; for `C[C@@H]1CN([C@@H](C)CO)S(=O)(=O)c2ccc(/C=C/c3ccccc3)cc2O[C@H]1CN(C)C(=O)c1ccc2c(c1)OCO2`, -5.77%. For `C/C=C/c1ccc2c(c1)[C@H]1[C@H](CCN1C(=O)c1ccc3c(c1)OCO3)[C@H](CO)N2` the value was 17.9%. For `C/C=C/c1ccc2c(c1)[C@H]1[C@H](CCN1S(=O)(=O)c1cccc(F)c1)[C@@H](CO)N2` the value was -18.7%.

As for `C/C=C/c1ccc(C2[C@H]3CNC[C@@H]2N3Cc2cc(F)ccc2F)cc1` (stereo not given in full), the “activity change, negative = cytotoxicity” value was -9.53%. For `C[C@@H]1CN([C@@H](C)CO)C(=O)c2cc(NC(=O)Nc3ccccc3)ccc2O[C@@H]1CN(C)C(=O)Nc1cccc2ccccc12` the value was 0.484%; for `COc1ccc2c3c([nH]c2c1)[C@@H](CO)N(Cc1ccccc1Cl)CC31CCN(C(=O)C2CC2)CC1`, 5.31%; for `CCC(=O)N1CC2(C1)CN(Cc1ccc(Cl)cc1)[C@@H](CO)c1[nH]c3cc(OC)ccc3c12`, -17.8%. Under `C/C=C/c1ccc2c(c1)[C@H]1[C@H](CCN1S(=O)(=O)c1ccccc1C)[C@@H](CO)N2` stands 2.08%. Take `CO[C@@H]1CN(C)C(=O)c2cc(NC(C)=O)ccc2OC[C@@H](C)N(C(=O)Cc2cccnc2)C[C@H]1C`: the “activity change, negative = cytotoxicity” value was -3.07%. Under `O=C(C[C@H]1C[C@@H]2c3cc(NC(=O)Nc4ccccc4)ccc3O[C@@H]2[C@H](CO)O1)NCc1ccccc1` stands -19.7%; under `CCC(=O)N1[C@H](CO)[C@H](c2ccccc2)[C@@H]1CN(CC)C(=O)c1cccc(F)c1`, 6.38%; under `C[C@@H]1CN([C@H](C)CO)S(=O)(=O)c2ccc(C3=CCCCC3)cc2O[C@H]1CN(C)C(=O)Cc1ccncc1`, 18%. For `CN(C)CC(=O)N1[C@H](CO)[C@H](c2ccc(-c3cccc(C(=O)N(C)C)c3)cc2)[C@@H]1C#N` the value was 9.58%; for `CCCN1[C@H](CO)[C@H](c2ccc(C3=CCCC3)cc2)[C@H]1CN(C(C)=O)C1CCCC1`, 4.65%; for `CO[C@@H]1CN(C)C(=O)c2cc(NC(=O)C3CC3)ccc2OC[C@H](C)N(CC2CCCC2)C[C@H]1C`, -23.7%. Under `CC(C)CNC[C@@H]1[C@@H](c2ccccc2)[C@@H](CO)N1Cc1ccc(F)cc1` stands -9.73%; under `CCc1sc(N2[C@@H](C#N)[C@@H](c3ccccc3-c3ccccc3)[C@@H]2CO)nc1C`, -7.69% [at 21 µM].
